Data on 13 compounds can be found in PubChem BioAssay (EPA / NIEHS).

Calls of active or inactive are those of the source. How the source made its calls: active means hit-call score of the fitted dose curve at least 0.9, where 1 is the maximum; inactive means score below 0.9.

This experiment is described as follows: APR_HepG2_CellCycleArrest_72hr: Apredica 72-hour HepG2 Assay for Cell Cycle Arrest (AID 2282914). To be noted: high-content imaging, actives raise or lower the signal. On the procedure:
APR_HepG2_72hr is a cell-based, multiplexed-readout assay that uses HepG2, a human liver cell line, with measurements taken at 72 hours after chemical dosing in a 384-well plate.APR_HepG2_CellCycleArrest_72hr is one of 10 assay component(s) measured or calculated from the APR_HepG2_72hr assay. It is designed to make measurements of cell phenotype, a form of morphology reporter, as detected with fluorescence intensity signals by HCS Fluorescent Imaging technology.Data from the assay component APR_HepG2_CellCycleArrest_72hr was analyzed into 1 assay endpoint. This assay endpoint, APR_HepG2_CellCycleArrest_72hr, was analyzed with bidirectional fitting relative to DMSO as the negative control and baseline of activity. Using a type of morphology reporter, measures of all nuclear dna for gain or loss-of-signal activity can be used to understand the signaling at the pathway-level as they relate to the gene . Furthermore, this assay endpoint can be referred to as a primary readout, because this assay has produced multiple assay endpoints where this one serves a signaling function. To generalize the intended target to other relatable targets, this assay endpoint is annotated to the cell cycle intended target family, where the subfamily is arrest.
Cells were treated with dimethyl sulfoxide (DMSO) as a solvent control at a final concentration of 0.5% v/v or with compounds in DMSO with a resulting final DMSO concentration of 0.5% v/v. Compound treatment was done at concentrations of 0.39, 0.78, 1.56, 3.12, 6.24, 12.5, 25, 50, 100, and 200 uM in duplicate on each plate. Cells were treated with compounds for 1, 24, or 72 hr. Carbonyl […] m-chloro-phenylhydrazone (CCCP) and taxol were used as positive controls for mitochondrial function and cytoskeletal stability, respectively; DMSO served as the negative control for this experiment. Cells were fixed by the direct addition of 50 uL formaldehyde in Hank's Balanced Salt Solution (HBSS) to a final concentration of 3.7%. After incubation in the fixation medium for 30 min at room temperature (293-298 K), cells were rinsed twice with HBSS and treated with cell permeabilization buffer (16 uL of 0.5% Triton X-100) for 10 min at room temperature (293-298 K) before labeling. For mitochondrial membrane potential and mitochondrial measurements, pre-fixed cells were incubated with 50 uL of MitoTracker Red CMXRos (Invitrogen) at a concentration of 250 nM for 30 min before fixation. In the remaining cases, post-fixed cells were labeled by incubation with a multiplexed mixture of primary antibodies in HBSS for 60 min at room temperature (293-298 K) to detect immunoreactivity of c-Jun (1:500), phospho-histone H3 (1:100), phospho-histone H2A.x (1:200), p53 (1:400), alpha-tubulin (1:200) and Hoechst 33342 (2 ug/mL). Cells were labeled for multiplexed imaging on two separate plates: a) Hoechst 33342, MitoTracker Red, phospho-histone H3, and alpha-tubulin, and b) Hoechst 33342, phospho-histone H2A.x, and c-Jun. A final rinse with HBSS (50 uL) was performed before analysis. The primary and secondary antibodies for the proteins were phospho-histone H3 (rabbit anti-phospho-histone H3 and FITC-donkey anti-rabbit IgG), phospho-histone H2A.x (mouse anti-phospho-histone H2A.x and FITC-donkey anti-mouse IgG), c-Jun (rabbit anti-phospho-c-Jun and Cy3-donkey anti-rabbit IgG), p53 (sheep anti-p53 and Cy5-donkey anti-sheep IgG), alpha-tubulin (mouse anti-alpha-tubulin and Cy5-donkey anti-mouse IgG). These antibodies are available as the CellCiphr HepG2 assay kit (Millipore).Digital images of each well were captured using a Cellomics ArrayScan VTI (Thermo Scientific Cellomics) (0.8 NA objective, 0.63x optical coupler, and XF-93 filter set) at 20x magnification. The images were acquired using the autofocus feature of the ArrayScan instrument, which entails the following steps. First, the camera focuses on channel 1 (Hoechst 33342), where nuclei are identified. Second, a Z offset of 1 um is used for capturing mitochondria (MitoTracker Red). […]
Regarding `N#Cc1cccnc1`, the compound was classed as inactive.

Consider `Oc1cc(Cl)c(Cl)cc1Cl`, for which the result was inactive.

Regarding `Clc1cccc(Cl)c1Cl`, the compound was classed as inactive.

Turning to `O=C(N[C@H]1CN2CCC1CC2)c1ccc2c(c1)OCCO2`, the compound was classed as inactive.

The AC50 is the concentration at which the activity in the assay is half-maximal. In the case of `CN(C)C(=S)S`, the AC50 was 0.0391 µM (active).

Turning to `OCCN(CCO)CCO`, the result was inactive.

As to `CC(C)(C)c1ccccc1O`, the compound was called inactive.

As to `CC(C)O.CC(C)O.OCCN(CCO)CCO.OCCN(CCO)CCO.[Ti]`, the outcome was inactive.

As for `COc1ccccc1N`, the result was inactive.

Take `Cc1cc(C)cc(C)c1`: the result was inactive.

In the case of `Clc1cccc(Cl)c1`, the compound was classed as inactive.

Take `CCCCCCCCCCCCc1cccc(S(=O)(=O)O)c1`: the result was inactive.

For `O=C(O)C1(c2ccc3c(c2)OC[C@H](Cc2ccc(-c4ccccc4)cc2)[C@H]3O)CCCC1`, the AC50 was 118 µM (active).
